Molecules are shown by their SMILES. Among all 38,000 compounds or so, about 1,200 (3.2%) showed an effect of 50% or more. The median lay at about -58%. Only a selection was taken, and strong results are over-represented in it overall.

In this assay the test system is Plasmodium falciparum. As to the kind of experiment: Calibr Malaria Delayed Death Assay SOP. It counts as functional, organism-based. Further details: scale not given: in the data most compounds retested in dose-response had high values. As to conditions: concentration 4.99e-06 (unit not given; other assays of the set use mol/L).
On to `O=c1c(NCc2ccco2)c(NCC(O)CN2CCOCC2)c1=O` (centres undefined), for which the “Percent Effect” value was -219.4%. The same measure for `O=C(NCCc1ccncc1)[C@H]1C[C@@H]2CCN(c3nncs3)C[C@H]2O1`: -93.92%; for `CC(C)n1ccnc1C1CCN(C(=O)c2cc[nH]n2)CC1`: -87.6%. With `CC(C)(C)c1ccc(C(=O)C2CCCN(C(=O)CNS(C)(=O)=O)C2)cc1` (centres undefined), the “Percent Effect” value is given as -75.07%.

As to `Cc1cc(C)n(C2CN(CC(O)Cn3cccn3)C2)n1` (centres undefined), the “Percent Effect” value is -132.3%.

For the molecule `O=S1(=O)[C@@H](c2ccccc2)[C@H](CO)CN1c1ccccc1`, the “Percent Effect” value is given as -141.9%.

For `CS(=O)(=O)NC1CC2(CCN(CC3CC3)CC2)Oc2ccccc21.O=C(O)C(F)(F)F` (centres undefined), the “Percent Effect” value is reported as -15.02%. Regarding `Cl.Clc1cccnc1OC1CCNCC1`, the “Percent Effect” value was 7.245%. With `CC[C@H]1CN(C(=O)CCn2c(C)cccc2=O)CC[C@@]1(C)O`, the “Percent Effect” value is recorded as -150.9%.

As for `O=C(O)C1CCN(C(=O)CCn2ccc3cc(Br)ccc32)CC1`, the “Percent Effect” value is recorded as -107.6%. As for `Cc1ccc(C2(CN(C)Cc3snnc3C)CCNCC2)nc1`, the figure is -24.27%; as for `CSc1ccc(-c2nc(CN3CCC(CN)C3)c(C)o2)cc1` (centres undefined), 88.32%; as for `COc1ccc2c(ccn2CC(=O)NC[C@@H]2CCCN3CCCC[C@H]23)c1`, -61.04%.

As for `CCc1cnc(N)nc1NC(C)c1cnn(C)c1` (centres undefined), the “Percent Effect” value is recorded as -61.87%.

Consider `CC(C)N(C)[C@@H]1CCN(S(C)(=O)=O)[C@H]1Cc1ccccc1`, for which the “Percent Effect” value was 53.16%. In the case of `CC(C)C(=O)N1CCC2(CN(CC3CCCC3)C2)C1.O=C(O)C(F)(F)F`, the “Percent Effect” value was -72.67%. On to `Cc1nc(-c2nnc[nH]2)sc1C(=O)N1CCCC1c1cccs1` (centres undefined), for which the “Percent Effect” value is given as -86.12%. In the case of `CCN1CCCN(S(=O)(=O)c2cnc3onc(C)c3c2)CC1`, the “Percent Effect” value is -44.36%. Take `CN1CCCN(c2nccc(-c3cc(C(=O)O)ccn3)n2)CC1`: the “Percent Effect” value is recorded as -114.4%. As for `FC(F)(F)CCc1ccnc(N[C@H]2CC[C@H](n3cnnc3)CC2)n1`, the “Percent Effect” value is -55.01%. The same measure for `CCc1ccc(CN2CCC3(CC2)CN(c2cnn(C)c2)C(=O)CO3)o1.O=C(O)C(F)(F)F.O=C(O)C(F)(F)F`: -59.96%; for `NC(=O)CCNC(=O)C1(N2CCCCC2)Cc2ccccc2C1`: -32.27%; for `Cn1nc(CN2CCC(c3ccncc3)CC2)c2c(Cl)cccc21`: -16.19%. As for `Nc1nccc(N2CCC(c3cc(Cc4ccccc4)n[nH]3)CC2)n1`, the figure is 35.49%; as for `Oc1cccc(CNCCC2CCCO2)c1` (centres undefined), -6.783%; as for `CN1CCC(N(Cc2ccco2)S(=O)(=O)c2ccc(Br)cc2Cl)CC1`, 73.43%.

In the case of `COC(=O)N1CCCCC1C(=O)N1CCN(c2cccnc2)CC1` (centres undefined), the “Percent Effect” value is recorded as -94.01%.

As for `Cc1nc(C)c(C(=O)Nc2cnn(CC(=O)NC3CCCC3)c2)s1`, the “Percent Effect” value is listed as -124.2%. On to `COc1cncc(-n2nc(C)c(CC(C)=O)c2C)c1`, for which the “Percent Effect” value was found to be -95.89%. The same measure for `COCCN1C[C@H]2CCC[C@@H](CNc3ncccn3)[C@H]2C1.O=C(O)C(F)(F)F.O=C(O)C(F)(F)F`: 19.85%.

Take `CCN(C(=O)Nc1nncs1)C(C)c1cccc(OC)c1` (centres undefined): the “Percent Effect” value is reported as -32.07%.

As to `O=C(CCCNC(=O)C1CCCO1)Nc1ccc(Cl)cc1` (centres undefined), the “Percent Effect” value is -38.58%. The same measure for `COCCC(=O)N1CCC2(COCc3cnc(-c4cccnc4)nc32)C1` (centres undefined): -64.26%; for `CC(C)N(C)[C@@H]1CCN(Cc2ccoc2)[C@H]1Cc1ccccc1`: 9.124%; for `COc1ccc(CN2C[C@@H]3COC[C@H](N4CCN(C)CC4)[C@@H]3C2)cc1.O=C(O)C(F)(F)F.O=C(O)C(F)(F)F.O=C(O)C(F)(F)F`: 39.43%. The same measure for `CCc1ccc2nc(C)cc(C(=O)N[C@@H]3CCCNC3)c2c1`: 64.11%. The same measure for `O=C(O)CN1CCC(c2ccccc2)CC1`: -86.8%.

Consider `O=C(CC(SC1CCCCC1)C(=O)O)c1ccc(Br)cc1` (centres undefined), for which the “Percent Effect” value is -115.9%. As for `CC(NCc1ccc(F)cc1)c1ccc2[nH]c(=O)[nH]c2c1` (centres undefined), the “Percent Effect” value is -45.16%. The same measure for `CCOCC1CC2(CCN(C(=O)c3ccc4ccccc4n3)CC2)CO1.O=C(O)C(F)(F)F` (centres undefined): 2.806%. On to `CCn1cc(CN2CCCC(c3[nH]ncc3-c3ccc(C)cc3)C2)cn1` (centres undefined), for which the “Percent Effect” value turned out to be 60.35%. Consider `O=C(CCNCc1cccc2c1OCCCO2)NC1CCCC1`, for which the “Percent Effect” value was 12.04%.

Consider `Fc1ccc(C2(CNC3=NCCN3)CCCC2)cc1.I`, for which the “Percent Effect” value is listed as 83.26%. As for `Cc1ccc2c(n1)N(CC(C)C)CCN(S(C)(=O)=O)C2.O=C(O)C(F)(F)F`, the figure is -91.42%; as for `CC(C)[C@H]1CN(C2Cc3ccccc3C2)C[C@@H]1NS(=O)(=O)N(C)C`, 61.34%. Consider `CCc1cnc(N)nc1NCCCn1nc(C)nc1C`, for which the “Percent Effect” value is -48.25%.

`Cn1cc(C2=CCN(CCCOc3ccc(C(N)=O)cc3)CC2)cn1`: the “Percent Effect” value is reported as -65.42%.

Take `Cc1cnccc1CN1CC[C@H](Oc2cccc(F)c2)[C@@](C)(O)C1`: the “Percent Effect” value amounted to 79.24%. As for `Cc1ccc(CNC[C@H]2Cn3cc(-c4ccccc4)nc3CO2)cc1`, the figure is -116.4%; as for `Cc1ccc(-n2cnnn2)cc1NCC(=O)Nc1cc(F)ccc1F`, 71.46%; as for `CN(CCO)CC1COCCN1C(=O)C1CCCCC1.O=CO` (centres undefined), -110.9%. As for `COCC(O)CNc1ccc(C#N)cc1C(F)(F)F` (centres undefined), the figure is -11.9%; as for `O=C(NCC(=O)N1CCCC1Cc1cccc(F)c1)C1CCCC1` (centres undefined), -29.53%. Take `CN1CC[C@H](N(C)Cc2ccccc2)C[C@H](O)C1`: the “Percent Effect” value is reported as 2.065%. The same measure for `CCc1nc(CN2CCCC2C(=O)NC2CC2)cs1` (centres undefined): -16.64%; for `Cc1n[nH]cc1CNCC1(c2ccccc2Cl)CCOCC1`: 55.9%; for `Cc1noc(C)c1CS(=O)(=O)CC(=O)N1CCc2sccc2C1`: -29.06%.

Regarding `CN(C)CC(=O)N1CCc2sc(C(=O)NCC3CC3)cc21.O=C(O)C(F)(F)F`, the “Percent Effect” value is on record as -49.99%. As for `Cc1cc(C)n(C2CCCN(C(=O)Cc3cccs3)C2)n1` (centres undefined), the figure is -45.18%; as for `COc1ccc(C(C)NCc2ccnn2C)cc1Cn1cccn1` (centres undefined), -53.25%; as for `NC(=O)CN(C(=O)c1c[nH]c2ncccc12)C1CCCC1`, -54.97%. As for `CCOc1cc(CN(C)CCCO)ccc1OC(F)F`, the figure is -85.19%; as for `C[C@@H](O)CNC(=O)c1nc(Cc2c(Cl)cccc2Cl)no1`, -61.62%; as for `CCc1cnc(CN(C)C2CCN(CCCS(=O)(=O)NC)C2)o1` (centres undefined), -85.83%. As for `CCCn1cc(CNCC(c2ccc(C)s2)N2CCOCC2)cn1` (centres undefined), the figure is 54.23%; as for `O=C(NCCc1ccccc1)NCCN1CCC(c2cccs2)CC1`, 76.7%.

Consider `O=C(CN1CCCC1c1nc2cc(F)ccc2[nH]1)NCc1ccccn1` (centres undefined), for which the “Percent Effect” value was -65.25%. As to `CCCn1ncc(-c2ccnc(N[C@@H]3C[C@@H]4CC[C@H]3C4)n2)c1C`, the “Percent Effect” value stood at -33.21%. As for `COc1ccc(CN2C[C@@H]3OCCN(C)[C@@H]3C2)cc1.O=C(O)C(F)(F)F`, the figure is -49.2%. As for `COCCNC(=O)Cn1cc(NC(=O)c2cccc(Cl)c2Cl)cn1`, the figure is -59.07%; as for `CC(NC(=O)N1CCN(c2cccs2)CC1)c1ccncc1` (centres undefined), -36.24%; as for `CSCc1noc(CN2CCCCC2CCc2ccc(O)cc2)n1` (centres undefined), -58.4%.

Regarding `FC1(F)CCN(c2ccccc2)CC12CCN(c1ncccn1)C2` (centres undefined), the “Percent Effect” value is reported as -152.8%. The same measure for `CC(C)NC(=O)N1CC[C@@H](N(C)C)[C@@H]1Cc1ccccc1.O=C(O)C(F)(F)F`: 14.09%; for `COCCNCC1(O)CCCN(Cc2ccc(F)c(F)c2)C1=O` (centres undefined): 23.01%. Regarding `Cc1cc(CN2CCN(Cc3cc(C#N)ccc3F)CC2)no1`, the “Percent Effect” value is -43.24%. As for `O=C(Nc1ccccn1)NC1CCN(c2ccccc2OC(F)F)C1` (centres undefined), the figure is 9.794%; as for `Cc1cccc(N2CCN(CCS(=O)(=O)c3ccc(Br)cc3)CC2)c1C`, -66.5%. In the case of `CCOCCCn1c(NC(=O)c2cc(C)no2)nc2ccccc21`, the “Percent Effect” value was -48.09%. Consider `Cc1nccn1-c1ccc(C(C)NCc2ncc[nH]2)cc1` (centres undefined), for which the “Percent Effect” value is listed as -35.75%. As for `CCN(CC)CC1CN(CCc2ccccc2)Cc2nccn2C1.O=C(O)C(F)(F)F.O=C(O)C(F)(F)F` (centres undefined), the figure is 57.03%. Take `CCc1n[nH]c(C2CN(C(=O)c3ccc(NC4CC4)nc3)CCO2)n1` (centres undefined): the “Percent Effect” value is given as -51.88%. As for `CCS(=O)(=O)c1ccccc1C(=O)N1CCCC(n2cccn2)C1` (centres undefined), the figure is -21.75%; as for `Cc1noc(C)c1CNc1c(N2CCCC2)cccc1N1CCCC1`, -39.5%; as for `CCN(CC)CCCNCC1CCOC(C)(C)C1` (centres undefined), -55.61%. The same measure for `CC(C)(C(=O)NCCCC(N)=O)c1cccc(Br)c1`: -41.82%. In the case of `O=C(NCCc1cccs1)NC1CCN(c2ncccn2)CC1`, the “Percent Effect” value is -296.1%. For `CNc1cc(C)nc(N2C[C@H](NC(=O)C3CCOCC3)[C@@H](C3CC3)C2)n1`, the “Percent Effect” value is -47.54%. The same measure for `CCc1ccccc1OCCN(C)C(=O)CCN1CCCCO1`: 2.137%; for `c1ccc(Cc2n[nH]c(C3CCOC3)n2)cc1` (centres undefined): -53.42%. For `Cc1ccc(CS(=O)(=O)N2Cc3c(CN(C)C)nn(C)c3C2)cc1.O=C(O)C(F)(F)F`, the “Percent Effect” value was determined as 28.75%. The same measure for `CC(=O)c1cccc(-c2c[nH]c(C)n2)c1`: -59.83%; for `COc1c(CNCCc2c[nH]c3cc(F)ccc23)c(C(C)C)nn1C`: 59.46%; for `CCC(=O)NC(CC)c1ccccc1C` (centres undefined): -70.92%.
